This is an account of results in PubChem BioAssay.

Active and inactive are the calls of the source.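 Rule for the calls, unless noted: active = inhibition above 20% together with a positive visual image hit; inconclusive = visual image hit but inhibition not above 20%; inactive = no visual image hit.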

A word on the inhibition: it is the relative decrease from the control value, in per cent.

Test [1] can be described thus: inhibitors of TNFa-induced NFkB p65 translocation, primary screen, imaging, HUVEC, MLSMR starter and 10KST1 sets (AID 438).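 For inhibition: signal is the nuclear over cytoplasmic p65 intensity ratio per well.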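 Note: compound added about 3h40 before a 20 min TNFalpha stimulation.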 Particulars: HUVEC TNFa-induced p65 nuclear translocation; cell count: measured here: nuclei count (cytotoxicity indicator), at 2.08 µM; inhibition: at 2 µM, stronger effect = higher value, 0% TNFa-plus-vehicle, 100% no-TNFa wells.
Test [2] is described as follows: reduction of polyQ htt aggregates in cells – imaging, exon1htt(103Q)mCFP cells, high-content imaging, primary screen (AID 483;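 active = visual image review flags a hit and inhibition of aggregation exceeds 20%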;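 note: compound exposure lasted 3 days before fixation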;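 for nuclei count: percent of the per-plate median nuclei count of sample wells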). The note with it: exon1htt(103Q)mCFP cell line, aggregate imaging, at 2 µM; inhibition of aggregation: stronger effect = higher value; nuclei count: measured here: cell count, toxicity.
Test [3] in a line: endothelial E-selectin expression blockers – imaging, HUVEC, immunofluorescence, MLSMR starter and 10KST1 sets, primary screen (AID 487;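 active = visually confirmed hit in the image check and inhibition above 20%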;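 for inhibition: signal is fraction of cell area covered by stained E-selectin grains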;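 for nuclei count: 100% = median nuclei count of all wells on the same plate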). The note with it: HUVEC TNFalpha-induced E-selectin immunofluorescence imaging, at 2 µM; inhibition: stronger effect = higher value; nuclei count: measured here: cell number, toxicity.
Test [4] has as its target Voltage-gated potassium channel subunit beta-2 (Rattus norvegicus) (UniProt P62483). In words: inhibitors of rat Kvbeta2 reductase activity – biochemical, NADPH fluorescence, primary screen (AID 622;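 active = fluorescence slope higher than the sample average by over 3 SD, cut at about -0.22 in these data, passing the limit was not always enough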;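 note: slope of raw intensity against log time taken from 70 to 1610 s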). Particulars: recombinant KvBeta, 4-cyanobenzaldehyde reduction, at 10 µM, stronger effect = higher value.
Test [5] shares this target. In words: enhancers of rat Kvbeta2 NADPH turnover – biochemical, NADPH fluorescence, primary screen (AID 623;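 active = NADPH fluorescence slope more negative than the mean of all samples by about 3 SD, 99.7% confidence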;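 note: fluorescence intensity change per second fitted from 20 to 320 s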). The note with it: Recombinant KvBeta, NADPH fluorescence decrease slope, 10 min; at 10 µM; stronger effect = lower value.
For test [6], the target named is Alpha-2C adrenergic receptor (Homo sapiens) (UniProt P18825). In words: compounds altering alpha2C-coupled GIRK flux – cell-based, HEK293 alpha2C/GIRK1/2, thallium flux, primary screen (AID 624;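 active = fluorescence slope after compound addition differing from the mean of all screened samples at 99.7% confidence, in either direction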;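 note: slope of fluorescence ratio to pre-addition baseline per second over 15 to 24 s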). The note with it: thallium flux BTC fluorescence, at 10 µM, actives lie on both sides.
The nature of test [7]: blockers of RIG-like receptor reporter activation – cell-based, Sendai virus stimulus, luciferase, 10K MLSCN set, TLR/RLR signaling modifier project, primary screen (AID 602276;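 active = inhibition at or above 50% at 10 µM; inactive = inhibition below 50%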;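 note: firefly luciferase from ISG56 promoter only with Renilla not read in this screen; 0% = Sendai virus plus DMSO and 100% = medium plus DMSO without virus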). The note with it: HEK293 RL24 IRF3 luciferase reporter, at 10 µM, stronger effect = higher value. For orientation: In a reporter assay the amount or activity of a reporter protein is the signal.
Test [8] can be described thus: TLR3 IRF3 reporter activation blockers – cell-based, poly I:C stimulus, luciferase, 10K MLSCN set, primary screen (AID 602277;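 active = inhibition of the reporter signal at or above 50%; inactive = inhibition below 50%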). The note with it: HEK293-TLR3 RL24 IRF3 luciferase reporter, at 10 µM, stronger effect = higher value.

Sequence of Alpha-2C adrenergic receptor (Homo sapiens) (P18825 whole entry, looked up): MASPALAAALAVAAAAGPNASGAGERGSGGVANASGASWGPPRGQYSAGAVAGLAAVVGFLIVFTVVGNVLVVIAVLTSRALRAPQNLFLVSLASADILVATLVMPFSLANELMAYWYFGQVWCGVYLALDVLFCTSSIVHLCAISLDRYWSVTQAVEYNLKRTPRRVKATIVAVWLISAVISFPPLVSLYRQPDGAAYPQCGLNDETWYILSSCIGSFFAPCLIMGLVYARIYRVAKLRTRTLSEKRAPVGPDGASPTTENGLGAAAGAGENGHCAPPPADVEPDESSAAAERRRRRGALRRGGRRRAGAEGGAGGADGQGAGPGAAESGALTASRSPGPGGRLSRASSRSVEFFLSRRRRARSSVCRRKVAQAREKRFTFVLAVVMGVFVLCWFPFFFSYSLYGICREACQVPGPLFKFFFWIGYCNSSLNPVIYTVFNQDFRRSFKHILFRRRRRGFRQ
Sequence of Voltage-gated potassium channel subunit beta-2 (Rattus norvegicus) (P62483 whole entry, looked up): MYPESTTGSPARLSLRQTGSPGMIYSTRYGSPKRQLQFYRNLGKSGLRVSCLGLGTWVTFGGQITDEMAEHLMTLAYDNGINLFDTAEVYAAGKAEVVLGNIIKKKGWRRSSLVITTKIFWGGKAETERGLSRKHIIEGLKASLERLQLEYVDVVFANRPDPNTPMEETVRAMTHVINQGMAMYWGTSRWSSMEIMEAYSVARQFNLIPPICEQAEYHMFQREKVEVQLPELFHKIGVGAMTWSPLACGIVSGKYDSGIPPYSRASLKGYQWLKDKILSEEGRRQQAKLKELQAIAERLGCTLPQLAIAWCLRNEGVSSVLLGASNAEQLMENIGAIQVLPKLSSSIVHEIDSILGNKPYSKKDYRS

With `CCOC(=O)c1cnc(C(C)(C)C)[nH]c1=O`, the cell count in test [1] stood at 328. The inhibition was -6.5% (inactive) in test [1], -109% (inactive) in test [3], 10.2% (inactive) in test [7] and 17.4% (inactive) in test [8]. For the same compound, in test [2], the inhibition of aggregation is -6.3% (inactive). The nuclei count in test [2] came to 109%; in test [3], 142%. Besides, the fluorescence slope in test [4] was -0.318 (inactive). Also, in test [5], the NADPH fluorescence slope was -4.2e-05 (inactive). The slope in test [6] was 0.00422 (inactive).
As to `Cn1nc(C(=O)NC2CCCCCC2)ccc1=O`, in test [1], the cell count worked out at 348. Besides, the inhibition in test [1] is -4.6% (inactive); in test [3], -2.2% (inactive); in test [7], 9.51% (inactive); in test [8] it was 11.7% (inactive). Further, in test [2], the inhibition of aggregation is 14% (inactive). In addition, the nuclei count came to 105% in test [2] and 121% in test [3]. The fluorescence slope in test [4] was -0.608 (inactive). The NADPH fluorescence slope in test [5] was -2.1e-05 (inactive). In addition, in test [6], the slope is 0.00579 (inactive).
Turning to `CCCn1c(OC)nc2c1c(=O)n(C)c(=O)n2C`, the cell count in test [1] turned out to be 660. For the same compound, the inhibition in test [1] is -3.7% (inactive); in test [3] it was -34.6% (inactive); in test [7] it was 15.2% (inactive); in test [8], 33.4% (inactive). The inhibition of aggregation in test [2] is 2.9% (inactive). Also, the nuclei count in test [2] turned out to be 104%; in test [3], 124%. Moreover, the fluorescence slope in test [4] is -0.426 (inactive). Moreover, the NADPH fluorescence slope in test [5] was -5.4e-05 (inactive). Besides, the slope in test [6] was 0.00615 (inactive).
Regarding `CSCCC(N=CC1=C(O)CC(C)(C)CC1=O)C(=O)O` (stereo not given), the cell count in test [1] turned out to be 405. Also, the inhibition is 1.8% (inactive) in test [1], -0.2% (inactive) in test [3], 15.3% (inactive) in test [7] and 22.3% (inactive) in test [8]. Moreover, the inhibition of aggregation in test [2] is -10.8% (inactive). Further, the nuclei count in test [2] was determined as 104%; in test [3] it was 118%. The fluorescence slope in test [4] was -0.363 (inactive). Moreover, in test [5], the NADPH fluorescence slope was -4.2e-05 (inactive). Besides, in test [6], the slope was 0.00607 (inactive).
Regarding `Cn1c(=O)c2c(-c3ccccc3)n(CCCN3CCOCC3)cc2n(C)c1=O`, the cell count in test [1] turned out to be 953. Moreover, the inhibition in test [1] is 7.9% (inactive); in test [3] it was -6.9% (inactive); in test [7] it was -9.43% (inactive); in test [8], -18.1% (inactive). In addition, the inhibition of aggregation in test [2] was -17.3% (inactive). Further, the figures for the nuclei count in test [2] and in test [3] were 108% and 102%, respectively. The fluorescence slope in test [4] was -0.574 (inactive). For the same compound, the NADPH fluorescence slope in test [5] is -2.7e-08 (inactive). The slope in test [6] is 0.00936 (inactive).
In the case of `Oc1ccccc1-c1cc(C(F)(F)C(F)F)[nH]n1`, the cell count in test [1] is 337. For the same compound, the inhibition was -1% (inactive) in test [1], 46.4% (inactive) in test [3], -13.1% (inactive) in test [7] and -54.6% (inactive) in test [8]. Moreover, the inhibition of aggregation in test [2] is 1.9% (inactive). Besides, the nuclei count was 105% in test [2] and 106% in test [3]. Besides, the fluorescence slope in test [4] is -0.332 (inactive). In test [5], the NADPH fluorescence slope is -2e-05 (inactive). Further, in test [6], the slope is 0.00606 (inactive).
For the compound `COc1ccc(-c2c(C(F)(F)F)oc3c(CN4CCN(C)CC4)c(O)ccc3c2=O)cc1`, the cell count in test [1] came out at 555. The inhibition in test [1] is 7.7% (inactive); in test [3], 0.6% (inactive); in test [7], -6.41% (inactive); in test [8] it was 8.59% (inactive). The inhibition of aggregation in test [2] is -14% (inactive). The nuclei count in test [2] came to 91.6%; in test [3], 112%. Besides, the fluorescence slope in test [4] is -0.421 (inactive). For the same compound, the NADPH fluorescence slope in test [5] is 2.5e-05 (inactive). The slope in test [6] is 0.00536 (inactive).
Turning to `COCCOC(=O)/C=C1/NC(=O)CS1`, the cell count in test [1] is 669. For the same compound, the inhibition in test [1] is 5.3% (inactive); in test [3], 45.1% (inactive); in test [7] it was 15.1% (inactive); in test [8], 21.6% (inactive). In addition, in test [2], the inhibition of aggregation is 9.1% (inactive). For the same compound, the nuclei count stood at 100% in test [2] and 98.3% in test [3]. In test [4], the fluorescence slope was -0.606 (inactive). Besides, the NADPH fluorescence slope in test [5] is -1.8e-05 (inactive). The slope in test [6] is 0.00397 (inactive).
On to `O=C(C1CCN(S(=O)(=O)c2cccc3cccnc23)CC1)N1CCN(C2CCCCC2)CC1`, for which the cell count in test [1] worked out at 412. Also, the inhibition in test [1] was 10.7% (inactive); in test [3], -22.1% (inactive); in test [7], -4.22% (inactive); in test [8], 35.6% (inactive). The inhibition of aggregation in test [2] was 3.3% (inactive). In addition, the nuclei count worked out at 69.2% in test [2] and 106% in test [3]. Besides, the fluorescence slope in test [4] was -0.565 (inactive). Moreover, in test [5], the NADPH fluorescence slope is -1.6e-05 (inactive). Also, the slope in test [6] is 0.00678 (inactive).
Consider `CC(C)c1ccc(S(=O)(=O)N2CCN(CCC(=O)Nc3ccc(N(C)C)cc3)CC2)cc1`, for which the cell count in test [1] is 412. Besides, the inhibition in test [1] is -1.6% (inactive); in test [3], -15.3% (inactive); in test [7], 9.08% (inactive); in test [8], 20% (inactive). The inhibition of aggregation in test [2] is 20% (inactive). For the same compound, the nuclei count was 91.6% in test [2] and 89.3% in test [3]. The fluorescence slope in test [4] is -0.397 (inactive). Moreover, the NADPH fluorescence slope in test [5] was -2.3e-05 (inactive). In test [6], the slope is 0.00369 (inactive).
